Measurements as given in ChEMBL document CHEMBL4888484, “Replenishing the malaria drug discovery pipeline: Screening and hit evaluation of the MMV Hit Generation Library 1 (HGL1) against asexual blood stage Plasmodium falciparum ,using a nano luciferase reporter read-out” (2022).
Among all 4,800 compounds or so, about 410 (8.5%) showed an effect of 50% or more. What follows is part of a selection rich in strong results, with near analogues and random picks from the rest.

Each compound was assayed on Plasmodium falciparum (assay: Confirmatory screen in NF54 pLDH assay, in single point, at 2uM, 72h). Details: timepoint 72 hour.
Format: functional, Erythrocyte
`O=C(NC1CCCC1)c1n[nH]c(=O)c2ccccc12` was tested, and the “% Inhibition” value was 7%.
For `CCCn1c(C)cnc1C1CN(S(=O)(=O)c2cc(Cl)ccc2Cl)C1`, the “% Inhibition” value was 6%.
`Cc1nc(-c2ccccc2)cc2nn(CC(=O)NC3CCCCC3)c(=O)n12` was tested, and the “% Inhibition” value was -8%.
For `O=C(C[C@@H]1NC(=O)c2ccccc2NC1=O)NCc1ccc(Cl)cc1Cl`, the “% Inhibition” value was -6%.
For `Cc1c(NC(=O)N2CCC(C)C(n3ccnc3)C2)cccc1N(C)C` (stereo unspecified), the “% Inhibition” value was 7%.
`c1ccc(-c2noc(-c3ccc(NC4CCCCC4)nn3)n2)cc1` was tested, and the “% Inhibition” value was 60%.
In the case of `Cc1ccc(-c2cc(C(=O)Nc3nnc(C(C)C)s3)no2)cc1F`, the “% Inhibition” value is reported as 16%.
In the case of `Cc1noc(Cl)c1CC(=O)N1CCCC(C)(C)CC1`, the “% Inhibition” value is reported as 20%.
For `COc1ncnc2c1CN(C(=O)c1cc3c(s1)CC[C@H](C)C3)CC2`, the “% Inhibition” value was 13%.
In the case of `CN(C)c1cccc(C(=O)N2CCN(c3ncc(F)cn3)C(=O)C2)c1`, the “% Inhibition” value is reported as 10%.
For `Cn1c(C(C)(C)C)nc2cc(NC3CCC4(CC3)OCCO4)ccc21`, the “% Inhibition” value was -16%.
In the case of `CN1CC[C@H](CN(C)Cc2ccc3cc(O)ccc3c2)C1`, the “% Inhibition” value is reported as 36%.
For `CC(C)Nc1nc2nonc2n2cnnc12`, the “% Inhibition” value was 90%.
`COC(=O)c1ncn2c1C(=O)N(Cc1ccccc1OC)[C@](C)(C(=O)NC1CCCCC1)C2` was tested, and the “% Inhibition” value was 11%.
For `Cc1nn(-c2ccccc2)c2c1[C@@H](c1ccc(C(F)(F)F)cc1)N(c1ccccc1)C(=O)N2`, the “% Inhibition” value was 9%.
`CC1CN(C)C(C)c2c1oc1ccc(N)cc21` (stereo unspecified) was tested, and the “% Inhibition” value was -17%.
For `Cc1cc(C)c(C(=O)Cn2nc3ccc(-c4ccc(Cl)cc4)nn3c2=O)c(C)c1`, the “% Inhibition” value was 10%.
For `CC(C)CCn1nnnc1[C@]1(N(C)C)CCCN(C(=O)c2cccn2C)C1`, the “% Inhibition” value was -12%.
`N#Cc1c(NC(=O)CN2CCC[C@@H]2CO)sc2c1CCCCC2` was tested, and the “% Inhibition” value was 0%.
In the case of `CC[C@@H](CO)NC(=O)Nc1ccc(F)cc1`, the “% Inhibition” value is reported as 8%.
With `Cc1ccc(S(=O)(=O)N2CCN(S(C)(=O)=O)C2)cc1` the “% Inhibition” value was -3%.
`Cc1cc(OCc2ccc(C(=O)Nc3ncn(Cc4c(F)cccc4Cl)n3)o2)ccc1Cl` was tested, and the “% Inhibition” value was 0%.
For `Cc1cccc(C)c1OCC(=O)Nc1ccc(-c2nc3cc4ccccc4cc3[nH]2)cc1`, the “% Inhibition” value was 18%.
For `Cc1cccc(N2C(=O)C3CC3C2=O)c1` (stereo unspecified), the “% Inhibition” value was 8%.
`CC(=O)c1cccc(NC(=O)[C@@]23CCC(=O)N2c2ccccc2C(=O)N3C)c1` was tested, and the “% Inhibition” value was 88%.
In the case of `C=CCOc1cc(C(=O)N2CCCCC2)cc2occc12`, the “% Inhibition” value is reported as 11%.
In the case of `Cc1nnc(Cn2nnc(C(=O)NCC3(CC(C)C)CCC3)c2C)o1`, the “% Inhibition” value is reported as -24%.
In the case of `c1ccc(CCNc2nc(-c3ccccn3)cs2)cc1`, the “% Inhibition” value is reported as 31%.
For `Cn1cc(Cl)c(C(=O)Nc2cccc(S(=O)(=O)N3CCOCC3)c2)n1`, the “% Inhibition” value was 13%.
For `Cc1ccc(CC[C@H]2Nc3ccccc3C(c3ccccc3)(c3ccccc3)O2)o1`, the “% Inhibition” value was 66%.
With `CO[C@@H](CNc1nc(C)c(S(N)(=O)=O)s1)c1ccc(F)cc1` the “% Inhibition” value was -17%.
`Cn1cc(CCCNc2ccc(F)cn2)cn1` was tested, and the “% Inhibition” value was 9%.
With `CCC1(CC)NC(=O)N(CC(=O)Nc2cccc(CC(=O)OC)n2)C1=O` the “% Inhibition” value was -20%.
For `COc1cccc(N2C(=O)N[C@H](C)C2=O)c1`, the “% Inhibition” value was 15%.
`COc1nc(-c2cccc(C(=O)N3C[C@@H]4CC[C@H](C3)C(=O)N4)c2)ncc1F` was tested, and the “% Inhibition” value was 85%.
In the case of `O=S(=O)(Cc1cc(Cl)cc(Cl)c1)NCCCCn1ccnc1`, the “% Inhibition” value is reported as -11%.
With `Nc1nccnc1C(=O)Nc1c(-c2ccccc2)ncn1C1CC1` the “% Inhibition” value was 3%.
`COc1ccc(OCc2nc3cc4c(cc3cc2C(=O)O)OCO4)cc1` was tested, and the “% Inhibition” value was 5%.
For `N#Cc1c(CN2CCOCC2)cc(=O)n2c1[nH]c1ccccc12`, the “% Inhibition” value was 0%.
`COC[C@H](NCCc1cc(F)cc2c1OCOC2)C1CC1` was tested, and the “% Inhibition” value was 82%.
With `N[C@H]1C[C@@H](c2cc(N3CCN(C4CCCCC4)CC3)nc(N3CCCC3)n2)C1` the “% Inhibition” value was 50%.
`CCNC(=O)c1nc(-c2ccncc2)cs1` was tested, and the “% Inhibition” value was -16%.
For `Cc1nn(-c2ncccn2)c2c1[C@@H](c1ccccc1)CC(=O)N2`, the “% Inhibition” value was -15%.
`Cc1ccc(S(=O)(=O)Nc2cccc(-c3csc(C)n3)c2)cc1` was tested, and the “% Inhibition” value was 10%.
In the case of `c1ccc(-c2nnc3nc(N4CCOCC4)nc(N4CCOCC4)n23)cc1`, the “% Inhibition” value is reported as 6%.
With `Cc1nnc(-c2cnn(C)c2N)n1C[C@H]1CCCO1` the “% Inhibition” value was 9%.
`CN(C)Cc1ccc(NC(=O)c2cc(F)cc3c(=O)c4cc(F)ccc4[nH]c23)cc1` was tested, and the “% Inhibition” value was 95%.
With `CC1(C)CCC(Nc2ccc(C(N)=O)nn2)CC1` the “% Inhibition” value was 92%.
With `C[C@@H](C1CCCC1)N1C(=O)NC(CC(F)(F)F)C1=O` (stereo partly specified) the “% Inhibition” value was -23%.
For `CCOc1ccc(-n2c(CN3CCN(C(=O)c4ccco4)CC3)nc3ccccc3c2=O)cc1`, the “% Inhibition” value was 14%.
With `Cc1ccc(-c2nn(Cn3nc(C)c(Cl)c3C)c(-c3ccc(C)cc3)c2Br)cc1` the “% Inhibition” value was -12%.
For `CCN(CC)c1ccc(C(=O)C(F)(F)F)c(O)c1`, the “% Inhibition” value was 0%.
In the case of `CC1(C)c2ccccc2CCN1C(=O)CCc1ncc(-c2ccccc2)o1`, the “% Inhibition” value is reported as 8%.
With `O=C(NCCCN1CCOCC1)c1ccc(-c2cnc(NC3CCCCC3)nc2)cc1` the “% Inhibition” value was -15%.
With `COc1cccc(N2CCN(C(=O)c3cn4cc(-c5ccc(Cl)cc5)ccc4n3)CC2)c1` the “% Inhibition” value was 2%.
In the case of `O=c1[nH]c2cc(Cl)c(S(=O)(=O)Cl)cc2[nH]1`, the “% Inhibition” value is reported as 6%.
With `Cc1cc(N)nc(Nc2ccc(Nc3ccccc3)cc2)n1` the “% Inhibition” value was 97%.
`CCNc1nc(C)cc(Nc2ccc(NC(=O)c3cc(C)ccc3C)cc2)n1` was tested, and the “% Inhibition” value was 99%.
For `CCOc1ccc(NC(=O)c2cn3nc(-c4ccc(OCC)cc4)cc3nc2C2CCN(C(=O)OC(C)(C)C)CC2)cc1`, the “% Inhibition” value was 16%.
In the case of `CC(C)OC[C@@H](O)CN1CC(C2CCC2)C1`, the “% Inhibition” value is reported as -19%.
`COc1ccc([C@@H]2c3[nH]c4ccc(OC)cc4c3CCN2C(=O)NCc2ccc(F)cc2)cc1` was tested, and the “% Inhibition” value was 4%.
With `CC(C)NC(=O)N(C)Cc1ccc(F)cc1` the “% Inhibition” value was 8%.
For `O=C(NCCC1=CCOCC1)c1cnc2ccccn12`, the “% Inhibition” value was -2%.
`COc1ccnc(CN2CC[C@](C)(O)[C@H](O)C2)c1` was tested, and the “% Inhibition” value was 6%.
For `COc1ccccc1C(=O)NC1=C(C)Nc2ncnn2[C@H]1c1c[nH]c2ccccc12`, the “% Inhibition” value was -5%.
For `O=S1(=O)c2ccccc2N=NN1Cc1ccc(Cl)cc1`, the “% Inhibition” value was -19%.
With `CCOc1ccc(C(=O)N2CCN(c3nnc4ccccn34)CC2)cc1` the “% Inhibition” value was 8%.
`O=c1ccn2c(n1)O[C@H]1[C@H](OC3CCCCO3)[C@@H](COC3CCCCO3)O[C@H]12` (stereo partly specified) was tested, and the “% Inhibition” value was -17%.
With `Cc1cc(C)n(-c2nc(Nc3ccc(Cl)cc3)nc(Nc3ccc(Cl)cc3)n2)n1` the “% Inhibition” value was 87%.
In the case of `CCc1nn2c(c1-c1ccc(C)cc1)NC(=O)C[C@H]2C(=O)O`, the “% Inhibition” value is reported as 12%.
In the case of `Cc1ccc(COc2cccc(CNC3CC3)c2)cc1`, the “% Inhibition” value is reported as -1%.
For `CCOCC(=O)Nc1ccc(OC(F)(F)F)cc1`, the “% Inhibition” value was -14%.
For `CN(C)C(=O)NCC1(NC(=O)N(C)C)CCC1`, the “% Inhibition” value was 5%.
For `C=C1C(C)C2C(Cc3c[nH]c4ccccc34)NC(=O)C23C(=O)CC(O)C(O)CC(C)C/C=C/C3C1O` (stereo unspecified), the “% Inhibition” value was 65%.
With `CCNc1ccnc(NCc2nc(-c3cccc(F)c3)c(-c3ccccn3)[nH]2)n1` the “% Inhibition” value was 22%.
`Clc1ccc(-c2onc3c2CCCC3)cc1` was tested, and the “% Inhibition” value was 9%.
`Cc1cccc(Oc2cc(N)cc(Oc3cccc(C)c3)c2)c1` was tested, and the “% Inhibition” value was 8%.
In the case of `COc1ccc(-c2cc(-c3ccccc3)nc(N3CCC(C)CC3)n2)cc1`, the “% Inhibition” value is reported as 43%.
In the case of `Cc1cc(C)c(NC(=O)CN(C)C(=O)NCc2ccco2)c(C)c1`, the “% Inhibition” value is reported as -8%.
For `Cc1ccc(S(=O)(=O)Nc2c(S(=O)(=O)c3ccc(C)cc3)c3nc4ccccc4nc3n2CCC(C)C)cc1`, the “% Inhibition” value was 100%.
In the case of `CC(=O)c1cc(-c2cc(O)cc(CC[C@H]3CCCCN3)c2)ccc1O`, the “% Inhibition” value is reported as 85%.
With `CN(C)c1nc(N)cc(-c2cccc3cccnc23)n1` the “% Inhibition” value was 55%.
For `O=C(c1nnn(-c2ccccc2Cl)c1-c1cccnc1)N1CCC(Cc2ccccc2)CC1`, the “% Inhibition” value was -8%.
With `CN1C(=O)[C@H](O)N(c2cccc3ccccc23)C1=O` the “% Inhibition” value was 9%.
In the case of `CN(CCCNC(=O)C(=O)Nc1ccn(C)n1)c1cccc(F)c1`, the “% Inhibition” value is reported as 10%.
For `CC(C)c1ccc(NC(=O)CCC(=O)N2CCc3ccccc3C2)cc1`, the “% Inhibition” value was 9%.
`O=C1Nc2ccccc2[C@@]12Nc1ccccc1CO2` was tested, and the “% Inhibition” value was 9%.
With `Cc1cc(Br)ccc1CN(C)S(C)(=O)=O` the “% Inhibition” value was -4%.
With `CC[C@](C)(NCC#Cc1ccc(C(F)(F)F)cc1)C(N)=O` the “% Inhibition” value was 5%.
With `Cc1ccccc1[C@H]1CC(=O)Nc2c1c(C)nn2-c1nncc(-c2ccc(Cl)cc2)n1` the “% Inhibition” value was 15%.
`C[C@@H]1CN(c2ccc(N)cn2)C[C@H](C)O1` was tested, and the “% Inhibition” value was -12%.
`CC(C(=O)Nc1nccs1)N1CCCC(c2ccn[nH]2)C1` (stereo unspecified) was tested, and the “% Inhibition” value was 45%.
With `O=C(Nc1cc(N2CCCS2(=O)=O)ccc1O)c1cccc(Oc2cccc(C(F)(F)F)c2)c1` the “% Inhibition” value was 97%.
`COc1ccc(-c2cc(C(=O)N[C@H]3CCN(c4ccc(=O)n(C)n4)C3)c(C)n2C)cc1` was tested, and the “% Inhibition” value was 41%.
With `COc1ccc(-c2nn(-c3ccccc3)c(O)c2C(c2ccc(C(=O)O)cc2)c2c(-c3ccc(OC)cc3)nn(-c3ccccc3)c2O)cc1` the “% Inhibition” value was 4%.
For `COc1ccc2ccccc2c1C(=O)Nc1ccc(N2CCN(C)CC2)c(Cl)c1`, the “% Inhibition” value was 4%.
`O[C@@H](Cc1ccc2ccccc2n1)c1ccccc1` was tested, and the “% Inhibition” value was -3%.
`C[C@H]1CS(=O)(=O)N(c2ccc(C(=O)Nc3ccccc3Oc3ccccc3)c(Cl)c2)C1=O` was tested, and the “% Inhibition” value was -3%.
With `CN(c1nc2c(cnn2C)c(=O)[nH]1)C1CCCC1c1ccc(C(F)(F)F)cc1` (stereo unspecified) the “% Inhibition” value was 10%.
`CCC(=O)N(CCN(C)C)Cc1c(-c2ccccc2)noc1N1CCCCC1` was tested, and the “% Inhibition” value was 13%.
`CC(C)c1cc(=O)[nH]c(-n2nc(C3CC3)cc2NC(=O)Cc2ccc(Cl)cc2)n1` was tested, and the “% Inhibition” value was 67%.
